# From PubChem BioAssay (NCATS)
# Inconclusive results are not listed. Active and inactive are the calls of the source. Calls come from the whole dose curve; as a rule, active = well fitted inhibition curve with a large enough effect; inconclusive = small, poorly fitted or top-dose-only effect; inactive = no such curve, though single readings can be large or run the other way.
# Assay: Primary qHTS for small molecule stabilizers of the endoplasmic reticulum resident proteome: Secreted ER Calcium Modulated Protein (SERCaMP) assay (AID 1508630)
# Details: SH-SY5Y GLuc-SERCaMP (Gaussia luciferase released on ER calcium loss) secretion, thapsigargin, luminescence; series mostly up to 38.4 µM; activity change, negative = inhibition: at the top concentration
# Procedure, shortened: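 GLuc-SERCaMP-expressing SH-SY5Y cells, pretreated 16 h with compound, are challenged with thapsigargin to empty ER calcium stores; after 4 h, coelenterazine is added directly to the medium and luminescence is imaged.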
# % is set by controls: 0 for no effect and ±100 for the full control effect.
SMILES,"activity change, negative = inhibition",outcome
CC(C)(C)c1o[nH]c(=O)c1CC(N)C(=O)O (configuration not stated),4.8% (inactive),
O=c1c2ccccc2[se]n1-c1ccccc1,,inactive
NC(N)=Nc1ccc2[nH]c3c(c2c1)C[C@@]1(O)[C@H]2Cc4ccc(O)c5c4[C@@]1(CCN2CC1CC1)[C@H]3O5,72.6% (inactive),
CCCN(CCC)CCc1c[nH]c2ccc(C(N)=O)cc12,,inactive
CC(C)NP(=O)(NC(C)C)OP(=O)(NC(C)C)NC(C)C,-10.9% (inactive),
Ic1ccccc1CNC1C2CCN(CC2)C1C(c1ccccc1)c1ccccc1 (configuration not stated),198% (inactive),
COc1ccc2[nH]cc(CCN)c2c1,,inactive
C/C(O)=C(\C#N)C(=O)Nc1cc(Br)ccc1Br,50.9% (inactive),
C[C@@H]1[C@@H]2Cc3ccc(O)cc3[C@@]1(C)CCN2CC1CC1,23.4% (inactive),
CC(Cc1ccc(OCC(=O)O)cc1)NCC(O)c1cccc(Cl)c1 (configuration not stated),,inactive
O=C(O)c1cc[c]([Hg][Cl])cc1,33.8% (inactive),
C=CCN1CC[C@]23c4c5ccc(O)c4O[C@@H]2/C(=N/N=C2\CC[C@@]4(O)C6Cc7ccc(O)c8c7[C@@]4(CCN6CC=C)[C@@H]2O8)CC[C@@]3(O)C1C5,157% (inactive),
CCCN(CCC)C1Cc2cc(OC)c(OC)cc2C1,,inactive
O=C1OC2(c3cc(Br)c(O)cc3Oc3c2cc(Br)c(O)[c]3[Hg])c2ccccc21 (configuration not stated),-27.4% [at 13 µM] (inactive),
COc1ccc2[nH]c3c(c2c1)CCNC3,11.5% (inactive),
COc1ccc(OC)c(C(O)C(C)N)c1 (configuration not stated),-21.6% (inactive),
C=CCN(C1=NCCN1)c1c(Cl)cccc1Cl,-6.66% (inactive),
Cc1[nH]c2ccc(O)cc2c1CCN,,inactive
Oc1ccc2c3c1O[C@H]1c4oc5ccccc5c4C[C@@]4(O)C(C2)N(CC2CC2)CCC314 (some centres not stated),40.7% (inactive),

SMILES,"activity change, negative = inhibition",outcome
CC(C)(O)[C@@H]1C2OC(=O)[C@@H]1[C@]1(O)C[C@H]3O[C@]34C(=O)O[C@H]2[C@]14C (tested in a mixture with another compound),-28.9% (inactive),
CN1CCC(c2c[nH]c3ccc(O)cc23)CC1,-21% (inactive),
COc1ccc2c(c1O)-c1cccc3c1[C@@H](C2)N(C)CC3,-10.1% (inactive),
Cc1cccc(C(C)c2cnc[nH]2)c1C (configuration not stated),0.472% (inactive),
C[C@]12Cc3cn4c(nc3C=C1CCC1C2CC[C@@]2(C)[C@H]1CC[C@@]2(O)C#N)nc1ccccc14 (some centres not stated),-22.9% (inactive),
CP(=O)(O)C1=CCNCC1,18% (inactive),
NC(=O)CI,11.6% (inactive),
C[C@H](N)Cc1cccc(C(F)(F)F)c1,-25.1% (inactive),
N[C@@H](CCl)C(=O)O,5.5% (inactive),
C[N+](C)(C)CC#CCN1CCCC1=O,,inactive
CC1(C)S[C@@H]2[C@H](N)C(=O)N2[C@H]1C(=O)O,-6.26% (inactive),
Cc1cc([C@@H]2CCCN2C)on1,-31.1% (inactive),
C=CCN1CCC23c4c5ccc(O)c4O[C@H]2C(=O)CC[C@@]3(O)C1C5 (some centres not stated),-30.8% (inactive),
COc1ccc(CNC(=O)/C=C/c2ccc3[nH]cc(CCN(C)C)c3c2)cc1,-20.9% (inactive),
NC(=O)c1cc(N2CC2)c([N+](=O)[O-])cc1[N+](=O)[O-],-21% (inactive),
CC(C)(C)c1cc(C=C(C#N)C#N)cc(C(C)(C)C)c1O,,inactive
O=c1ccc2[nH]cc(C3=CCNCC3)c2[nH]1,-18.4% (inactive),
C[CH2][Hg][S]c1ccccc1C(=O)O,190% (inactive),
